What all share (test): NCI-60 one-dose screen, 48 h (100 = growth as untreated, 0 = no growth, -100 = all killed)
Common to all, as to settings: 10 µM

Assay [1] concerns HCT-15 colon.
Assay [2] has as its system HT29 colon.
Assay [3] has as its system SNB-75 CNS.
In assay [4] the test system is SNB-19 CNS.
Assay [5] relates to U251 CNS.
In assay [6] the test system is PC-3 prostate.
Assay [7] relates to SK-MEL-5 melanoma.
The test system of assay [8] is UACC-62 melanoma.
Assay [9] deals with LOX IMVI melanoma.
The subject of assay [10] is SK-MEL-2 melanoma.
Assay [11] has as its system EKVX NSCLC.
The test system of assay [12] is SN12C renal.
In assay [13] the test system is UO-31 renal.
Assay [14] relates to TK-10 renal.
Assay [15] has as its system ACHN renal.
Assay [16] has as its system CAKI-1 renal.
For assay [17], the system named is A498 renal.
The subject of assay [18] is CCRF-CEM leukemia.
For assay [19], the system named is MOLT-4 leukemia.
Assay [20] deals with SK-MEL-28 melanoma.

The panel holds about 83,000 compounds, 20% with a hit somewhere; the sample as a whole holds those more often.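 Compound tested at a single concentration for 48 hours in 96-well plates; a percent growth value below 10 was scored as active.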 Unmarked numbers belong to inactive results. The source made the active and inactive calls.

On to `Cc1noc2c(Cc3ccc([N+](=O)[O-])cc3)nn(CC(=O)N/N=C/c3ccc(Cl)cc3)c(=O)c12`, for which the growth in assay [1] was 80.5%; in assay [2], 62.3%; in assay [3], 44.9%; in assay [4], 42.2%; in assay [5], 12.7%; in [6], 59.5%. Besides, the growth was 88.4% in assay [7]; 65.3% in [8]; 40.7% in assay [9]; 90.5% in assay [10]; 79.8% in assay [11]; 54% in assay [12]. Besides, the growth in assay [13] was 40.8%; in [14], 71.9%; in assay [15] it was 19.4%; in assay [16], 52.3%; in [17] it was 80.1%; in [18], 95.6%. Besides, the growth in [19] was 97.8%.
As for `NS(=O)(=O)c1ccc(NC(=O)CSc2ccc(-c3ccccc3)nn2)c(Br)c1`, the growth in assay [1] is 86.7%; in [2], 99.2%; in [3], 14.2%; in [4], 42.9%; in [5], 17.8%; in [6] it was 51.9%. Besides, the growth in assay [7] was 85.7%; in assay [8] it was 59.2%; in assay [9], 42.6%; in assay [10], 95.8%; in assay [11], 70.1%; in [12], 57.4%. In addition, the growth in assay [13] is 75.1%; in assay [14] it was 118%; in [15] it was 54.2%; in assay [16], 84.5%; in assay [17], 120%; in [18], 89.9%. Further, in [19], the growth was 95.6%.
Consider `CONC[C@]1(C)C=C2C(=O)[C@](C)(O)C3(CC3)C(C)=C2[C@H]1O`, for which the growth in [1] was -24.4% (active); in assay [2], -12% (active); in [3], -80.9% (active); in [4], -10.7% (active); in assay [5], 3.39% (active); in assay [6], 3.46% (active). Moreover, the growth in [7] is -37.4% (active); in [8], -90% (active); in [9] it was -67.3% (active); in assay [11], -45.3% (active); in assay [12], -6.45% (active); in [13], -24.8% (active). The growth in assay [14] is 7.09% (active); in assay [15], -25.7% (active); in [16], -0.623% (active); in assay [17], -29.7% (active); in [18] it was 4.58% (active).
Take `COc1ccc(CCN2C(=O)/C(=C/c3csc(C#N)n3)SC2=S)cc1OC`: the growth in assay [1] is -45.4% (active); in assay [2], -48.4% (active); in assay [3], 71.7%; in assay [4], 80%; in assay [5], 89.8%; in assay [6], 71.6%. In addition, the growth in assay [7] was 74.2%; in [8], 46.8%; in assay [9], -62.7% (active); in [10], 85.6%; in assay [11], 79.8%; in assay [12], 31.8%. The growth in assay [13] is 15.5%; in [14], 1.31% (active); in assay [15] it was 8.31% (active); in assay [17], 80%; in assay [19] it was -10.7% (active).
`COc1cc(-c2nc3cc(Cl)c(Cl)cc3[nH]2)ccc1OCc1nnc(-c2ccc(Br)cc2)o1`: the growth in assay [1] was 3.31% (active); in assay [2], 10%; in assay [3], -58.8% (active); in [4], 41.5%; in [5] it was 1.03% (active); in assay [6] it was -15.8% (active). For the same compound, the growth was 3.12% (active) in assay [7]; -42.1% (active) in [8]; -25% (active) in assay [20]; 0.585% (active) in [10]; 14.3% in [11]; -39.2% (active) in [12]. Also, the growth is -91.1% (active) in assay [13]; -43.4% (active) in [14]; -100% (active) in [15]; -76.6% (active) in assay [16]; -86.5% (active) in assay [17]; 7.7% (active) in assay [18]. Moreover, the growth in [19] is -7.63% (active).
On to `O=C(CSc1nnc(-c2ccc3nc(-c4ccc(Cl)cc4)[nH]c3c2)o1)Nc1ccc(Br)cc1`, for which the growth was -64.2% (active) in assay [1]; -15.8% (active) in assay [2]; 5.11% (active) in assay [3]; -26.6% (active) in assay [4]; -63.9% (active) in assay [5]; 5.11% (active) in [6]. In addition, the growth in assay [7] is -36.9% (active); in assay [8], -90.8% (active); in [9], -100% (active); in assay [10] it was -69.6% (active); in assay [11], 27.9%; in [12], -89.2% (active). Moreover, the growth is 21.9% in assay [13]; 86% in [14]; -62.5% (active) in assay [15]; -27.8% (active) in assay [16]; 66.1% in assay [17]; 6.06% (active) in [18]. In addition, the growth in assay [19] was -0.919% (active).
On to `NS(=O)(=O)c1ccc(N=Nc2c(O)n(CC(=O)Nc3ccccc3Br)c3ccccc23)cc1`, for which the growth in assay [1] is 38.2%; in assay [2], 9.73% (active); in assay [3] it was 77%; in assay [4] it was 50.1%; in [5], 25.1%; in assay [6], 39.7%. In addition, the growth was 14.7% in assay [7]; 31.2% in [8]; 24.9% in assay [20]; 49.1% in assay [11]; 47.6% in [12]; 14.4% in assay [13]. In addition, the growth in [14] was 63.3%; in assay [15] it was 13.9%; in assay [16] it was 23.7%; in [17], 94.1%; in assay [18] it was 57.2%; in assay [19], 41.4%.
On to `O=C(O)CCCCCCCCCCN1C(=O)/C(=C/c2cnc(-c3ccc(Cl)cc3)s2)SC1=S`, for which the growth in assay [1] is 26.3%; in [2], 96.3%; in assay [3], 73.3%; in assay [4], 27.1%; in [5], -13% (active); in assay [6], 25.4%. Also, the growth in assay [7] was 27.4%; in assay [8], 0.545% (active); in [9], 5.11% (active); in assay [10], -38.6% (active); in assay [11] it was -12.5% (active); in assay [12] it was -57.4% (active). Further, the growth in [13] was 38.1%; in assay [14] it was 58.2%; in assay [15], 22.1%; in assay [16] it was 12.2%; in [17], 83.2%; in assay [19], 19.7%.

For the origin of these results see PubChem BioAssay (NCI).
